# Sampled rows, rich in hits. Any-hit rate of the full collection: about 7.5%.
# SMN2 splice enh = qHTS Assay for Enhancers of SMN2 Splice Variant Expression; hit rate 2.8% among 210,000; HEK293 SMN2-luciferase splicing reporter, luminescence, 30-36 h; Potency, µM (titrated, usually from 46.1 µM), inactives show at the top dose activity change, positive = activation, usual class: activators; also: % of control where 0% means no effect; nearly all actives have a fitted effect of over 55% in size
#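 HEK293 cells carry an SMN2 minigene-luciferase reporter in which exon 7 inclusion puts luciferase in frame. Cells were seeded at 2000 cells/well, attached for 10-12 hours, then exposed to compounds for 30-36 hours at 37C before ONE-Glo luminescence.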
# FLuc modulator = qHTS profiling assay for firefly luciferase inhibitor/activator using purifed enzyme and Km concentrations of substrates (counterscreen for miR-21 project). hit rate 6.9% among 360,000. purified FLuc, Km substrates, luminescence inhibition. Potency, µM (top dose mostly 57.5 µM), without a hit: at the highest dose activity change, negative = inhibition, actives largely listed as inhibitors;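 also: plate controls were vehicle for no effect and reference inhibitor for full effect; nearly all actives have a fitted effect of over 55% in size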
# Target sequence (P08659 whole entry, looked up): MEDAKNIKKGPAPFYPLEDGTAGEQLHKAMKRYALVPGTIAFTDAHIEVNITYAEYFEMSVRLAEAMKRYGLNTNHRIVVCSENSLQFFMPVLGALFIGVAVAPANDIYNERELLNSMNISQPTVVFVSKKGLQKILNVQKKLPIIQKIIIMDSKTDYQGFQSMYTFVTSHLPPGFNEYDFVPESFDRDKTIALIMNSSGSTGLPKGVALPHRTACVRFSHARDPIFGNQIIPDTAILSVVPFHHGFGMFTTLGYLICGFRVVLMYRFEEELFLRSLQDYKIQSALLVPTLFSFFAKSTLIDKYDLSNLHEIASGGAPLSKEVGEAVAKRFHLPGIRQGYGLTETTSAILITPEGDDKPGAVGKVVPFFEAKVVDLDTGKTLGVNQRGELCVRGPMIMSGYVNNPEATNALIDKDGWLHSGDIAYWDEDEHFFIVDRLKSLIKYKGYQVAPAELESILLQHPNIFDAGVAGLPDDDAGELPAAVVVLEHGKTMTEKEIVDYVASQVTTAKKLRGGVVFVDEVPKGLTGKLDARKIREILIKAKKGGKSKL
#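 Purified P. pyralis luciferase, 10 nM final, with Km-level 10 uM D-luciferin and 10 uM ATP in 50 mM Tris acetate pH 7.5, 10 mM Mg acetate, 0.01% Tween-20, 0.05% BSA; 6-point qHTS titration about 60 µM downward; luminescence read.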
# Rab9 prom act = qHTS Assay for Rab9 Promoter Activators; Huh7 Rab9 promoter-luciferase reporter, luminescence, 24 h; Potency, µM (highest dose often 9.22 µM), inactives show at the top dose activation, negative = inhibition, actives largely listed as activators; hit rate 2.8% among 320,000; AID 485297, 2010; also: % of control where 0% means no effect; nearly all actives have a fitted effect of over 60% in size
#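 Rab9 promoter-driven luciferase in stably transfected Huh7 cells; 1500 cells/well rested 2 h, exposed to compound in DMSO for 24 h at 37 °C, 5% CO2. Luminescence read 10 min after adding luciferase reagent at ambient temperature.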
# ELG1 genotoxic = qHTS screen for small molecules that induce genotoxicity in human embryonic kidney (HEK293T) cells expressing luciferase-tagged ELG1. HEK293T ELG1-luciferase reporter, luminescence, 16 h. Potency, µM (top dose mostly 46 µM), inactives show at the top dose activity change, positive = activation, hits mostly activators. hit rate 1.3% among 330,000. AID 504466, 2011; also: % of control where 0% means no effect; nearly all actives have a fitted effect of over 60% in size
#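 Cells (2,000/well) expressing the ELG1-luciferase fusion are dosed by pin tool and kept 16 hr at 37 °C, 5% CO2. Signal comes from ONE-Glo luciferase reagent after 30 min at room temperature.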
# NPC1 prom act = qHTS Assay for NPC1 Promoter Activators | Huh7 NPC1 promoter luciferase reporter, 24 h | Potency, µM (doses to about 9.22 µM), inactives show at the top dose activation, hits mostly activators | hit rate 2.4% among 320,000; also: % of control where 0% means no effect; nearly all actives have a fitted effect of over 60% in size
#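 Stably transfected Huh7 (NPC1 promoter→luciferase), 1500 cells/well in Opti-MEM + 10% FBS, 2 h settle, then compound 24 h at 37 °C. Luminescence after 10 min with Amplite reagent.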
# Luc counter = Counterscreen for Luciferase (Kinase-Glo TM) Inhibition. Potency, µM (titrated, usually from 38.3 µM), for inactives: at the top dose activity change, negative = inhibition, most hits filed as inhibitors. hit rate 0.28% among 200,000. Kinase-Glo luciferase, ATP luminescence, 8 min. Luciferin 4-monooxygenase (Photuris pensylvanica), Q27757. AID 1379, 2008; also: % is scaled to controls: 0 for no effect and ±100 for the full control effect; nearly all actives have a fitted effect of over 60% in size
#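 Luminescence was the read-out, taken after 8-minute incubation at ambient temperature. Luciferase turned over luciferin with 10 uM ATP in imidazole pH 7.2 buffer containing KCl, MgCl2, Tween 20 and BSA.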
# * marks the source's active call; other numbers are inactive results; ? = inconclusive; . = no result shown; [ ] = another dose, or the depositor's remark. Calls follow the shape of the dose curve; as a rule, active = well fitted curve in the direction sought with a large enough effect; inconclusive = small, poorly fitted or top-dose-only effect, or another doubt; inactive = no such curve, though single readings can be large; an effect the other way counts as inactive or inconclusive. Potency is read from the fitted curve at half-maximal effect.
SMILES,SMN2 splice enh,FLuc modulator,Rab9 prom act,ELG1 genotoxic,NPC1 prom act,Luc counter
O=C(Cc1noc2ccccc12)Nc1ccccn1,10µM*,?,?,17.0%,?,-3.7%
Cn1c2ccccc2c2nnc(NN)nc21,.,-10.9%,-6.2%,3.6%,2.9%,.
Clc1ccccc1CNCC1CCC(CNCc2ccccc2Cl)CC1 (stereo not given),.,.,.,.,.,3.3%
CCn1cc(-c2cc(C(=O)O)c3ccccc3n2)c(C)n1,-10.5%,9.53µM*,-2.4%,1.4%,-4.3%,-3.6%
CC#CCN1c2ccccc2[C@]23C[C@@H](C(=O)OC)N(S(=O)(=O)c4ccc(OC)cc4)C2=NC(C(=O)OC)=C(C(=O)OC)[C@H]13,1.8%[9.22 µM],.,.,.,.,-1.4%[7.66 µM]
COc1ccccc1C(=O)Nc1cccc(-c2cn3ccsc3n2)c1,17.9%,4.26µM*,13.0%,-6.5%,9.3%,0.7%
COc1ccccc1C(=O)Nc1ccc(OCC(=O)N2CC(C)CC(C)C2)cc1 (stereo not given),.,10.7µM*,-3.3%,1.5%,1.2%,.
Cc1sc2ncn(CC(=O)N3CCN(c4cccc(Cl)c4)CC3)c(=O)c2c1S(=O)(=O)N1CCC(C)CC1,-6.3%,7.5%,.,.,.,.
Cc1cc(NC(=O)c2ccc3c(c2)OCCO3)ccc1NC(=O)c1cc2ccccc2o1,-32.2%,2.69µM*,17.2%,-13.5%,14.9%,2.8%
CC(=O)Nc1ncc(N=Nc2cccc(C(F)(F)F)c2)s1,.,0.2%,19.4%,12.8%,2.3%,.
Cc1cccc2c1cnn2C(=O)Nc1ccc(Br)cc1F,.,?,?,4.7%,0.282µM*,.
Cc1cc(C(=O)COC(=O)c2cc(Cl)c(O)c(Cl)c2)c(C)n1C,.,16.9µM*,9.0%,7.6%,1.4%,.
Cc1ccc(NC(=O)Nc2nnc(N3CCCCC3)s2)c(C)c1,.,-2.4%,.,.,.,.
COc1ccccc1N1CCN(S(=O)(=O)c2c(C)nc3sccn3c2=O)CC1,.,-0.3%,.,.,.,.
CC(C(=O)N1CCCCC1)n1sc2ccccc2c1=O (stereo not given),?,23.9µM*,?,?,?,3.0%
O=C(c1cc(-c2ccc(F)cc2)on1)N1CCCCCC1,.,5.36µM*,1.41µM*,?,0.891µM*,.
CCOC(=O)CSC1=NC(=O)/C(=C\c2ccc(OC(C)=O)cc2)S1,19.3%,19µM*,-8.2%,?,-7.0%,-1.1%
COC(=O)COc1ccc(NC(=O)c2ccco2)cc1,.,23.9µM*,2.6%,3.4%,-0.9%,.
COc1ccc(S(=O)(=O)Nc2cccc(S(=O)(=O)N3CCCC3)c2)cc1OC,.,2.9%,-9.1%,-2.4%,3.7%,.
COc1cccc(C2N=C(c3ccccc3C)NO2)c1OC (stereo not given),.,9.53µM*,11.9%,?,19.4%,.
Cc1nc(-c2ccc(NC(=O)c3ccco3)cc2)cs1,.,0.0675µM*,?,0.206µM*,?,.
CCCC(=O)Nc1nnc(-c2ccc3c(c2)OCO3)s1,.,-13.9%,?,?,22.2%,.
O=C(NCc1ccccc1Cl)c1ccc2ccccc2n1,.,15.1µM*,?,?,?,.
CC(C)(C)N1C(=O)c2ccc(C(=O)Nc3nccs3)cc2C1=O,15.8%,3.38µM*,2.82µM*,?,3.55µM*,-2.0%
CCCc1nn(C)c(C(=O)Nc2ccc(CC)cc2)c1Cl,5.4%,?,0.6%,1.5%,0.7%,-2.7%
SMILES,SMN2 splice enh,FLuc modulator,Rab9 prom act,ELG1 genotoxic,NPC1 prom act,Luc counter
Cc1cc(C)n2nc(CNC(=O)c3c(F)cccc3F)nc2n1,-2.7%,-5.7%,.,.,.,.
CCCCOc1cccc(C(=O)Nc2ccc(S(=O)(=O)Nc3cc(C)on3)cc2)c1,.,19µM*,-1.2%,4.1%,-7.2%,.
CCCNc1nc(N)nc(-c2cc(Cl)ccc2OC)n1,6.4%,11.1%,-3.7%,-0.7%,2.0%,-3.7%
O=C(Nc1cccc(-c2cn3ccsc3n2)c1)c1ccccc1,-7.1%,10.7µM*,15.1%,-7.8%,13.7%,-1.9%
C/C(=N\Nc1ccccn1)c1ccc(S(=O)(=O)NCc2ccco2)cc1,24.4%,?,-2.9%,0.0%,-0.2%,3.7%
CSc1ccccc1-c1nnc(-c2ccc(C)cc2)o1,10µM*,1.51µM*,?,?,?,1.8%
Cc1cc(NC(=O)Nc2ccccc2Cl)no1,.,15.1µM*,27.7%,7.5%,19.3%,.
Cc1ccc(-n2nnc(-c3cc4ccccc4n3C)n2)cc1,.,0.849µM*,1.58µM*,?,2.82µM*,.
O=c1c2c3c(sc2nc2n1CCCCC2)C(O)CCC3 (stereo not given),.,?,2.82µM*,?,?,-5.4%
COc1ccc(/C=N/NC(N)=S)cc1OC(=O)c1cccc2ccccc12,-47.3%,6.01µM*,5.3%,-5.3%,1.1%,-4.1%
O=C(Cn1nnnc1-c1ccccc1F)Nc1ccc(F)c(F)c1,-2.2%,2.3%,.,.,.,.
Cc1cccc(-c2nc3cc(NC(=O)COc4ccccc4F)ccc3o2)c1,.,5.3%,.,.,.,.
O=C(/C=C/c1ccc(F)cc1)N1CCCN(C(=O)/C=C/c2ccc(F)cc2)CC1,-10.8%,?,17.5%,0.4%,3.0%,2.3%
Cc1ccsc1C(=O)OCC(=O)NC1CCCC1,.,21.3µM*,?,?,?,.
Nc1ccc2nc(-c3cc(Cl)c(N)c(Cl)c3)[nH]c2c1,15.8µM*,6.01µM*,3.16µM*,?,?,?
O=C(CCSc1ccccc1Cl)Nc1cccc([N+](=O)[O-])c1,?,?,22.3%,?,16.4%,-1.8%
O=C(Nc1ccc(O)c(-c2nc3ccccc3s2)c1)C1=COCCO1,-17.3%,-16.1%,-1.3%,-0.3%,0.4%,-0.3%
COc1ccc(NC(=O)c2c(N)c(C(=O)c3ccc(C)cc3)n3ccccc23)cc1OC,5.6%,2.0%,.,.,.,.
Cc1cc(C(=O)CN2C(=O)NC3(CCCCC3)C2=O)c(C)n1Cc1ccco1,11.2µM*,7.57µM*,1.41µM*,6.51µM*,2.24µM*,1.3%
CCC(C)NC(=O)c1ccc2c(=O)n3c(nc2c1)CCCCC3 (stereo not given),-4.6%,-4.0%,.,.,.,.
Cc1ccc(OCC(=O)N(Cc2ccco2)Cc2ccco2)cc1C,-5.6%,-17.9%,.,.,.,.
Cc1ccc(NC(=O)Nc2cccc(F)c2)nc1,.,6.75µM*,?,?,?,.

# Source: PubChem (National Center for Advancing Translational Sciences (NCATS))
